# Source: article PMC5540273 (PLoS ONE, 2017)
# System: TYK2(JH1domain-catalytic)
# Settings: concentration: 1 μM, replicates: in singlicate; n = 1
# 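Further: KINOMEscan kinase panel screen.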
row,SMILES,%Inh
1,Cn1cc(-c2ccc3c(c2)CCN3C(=O)Cc2cccc(Cl)c2)c2c(N)ncnc21 [GSK2606590],10%
2,COc1ccc(-c2coc3ccc(-c4nnc(SCc5ccc(OC)c(C(F)(F)F)c5)o4)cc23)cc1,27%
3,CCS(=O)(=O)c1ccc(OC)c(Nc2nccc(-c3c(-c4cccc(NC(=O)c5c(F)cccc5F)c4)nn4ncccc34)n2)c1 [GSK326180],0%
4,O=C(Nc1cccc(-c2nn3ccccc3c2-c2ccnc(Nc3cccc(C(F)(F)F)c3)n2)c1)c1c(F)cccc1F [GSK292658],20%
5,NCCCC(NC(=O)c1cc(Br)c(-c2ccnc3[nH]ccc23)s1)c1ccccc1.O=C(O)C(F)(F)F.O=C(O)C(F)(F)F (stereo not shown) [GSK1287544],75%
6,CC(=O)Nc1nc2cnc(Nc3cc(NC(=O)c4cccc(C5(C#N)CC5)c4Cl)ccc3C)nc2s1,0%
7,COc1ccc(CNC(=O)NC2CCN(c3ccnc(Nc4ccc(F)cc4)n3)CC2)cc1 [GSK1379788],21%
8,Clc1ccc(-c2nn3ncccc3c2-c2ccnc(Nc3ccc4c(c3)OCCO4)n2)cc1 [GW829116],0%
9,CC(C)(C)c1ccc2nccc(Nc3cccc(O)c3)c2c1 [GW856795],42%
10,COc1cc(Nc2nccc(N3CCC(NC(=O)Nc4cccc(C(C)=O)c4)C3)n2)cc(OC)c1OC (stereo not shown) [GSK1379753],45%
11,COc1cc(Nc2nccc(-c3c(-c4cccc(NC(=O)c5c(F)cccc5F)c4)nn4ccccc34)n2)cc(OC)c1OC [GSK323521],0%
12,COc1cccc(NC(=O)NC2CCN(c3ccnc(Nc4cc(OC)c(OC)c(OC)c4)n3)C2)c1 (stereo not shown) [GSK1379763],20%
13,O=C(O)C(F)(F)F.O=C(O)C(F)(F)F.O=c1[nH]ccc2nc(N[C@@H]3CCCNC3)nc(Nc3ccc(S(=O)(=O)N4CCOCC4)cc3)c12 [GSK2177277],99.7%
14,CCCCc1nn2ncccc2c1-c1ccnc(Nc2ccc(N3CCN(C)CC3)cc2)n1 [GW684941],44%
15,CN(c1ccc(NC(=O)Nc2cc(C(F)(F)F)ccc2F)cc1)c1ccnc(Nc2ccc(S(N)(=O)=O)cc2)n1 [GW809893],44%
16,Nc1ncc(-c2cccnc2)c2scc(-c3ccc4c(c3)CCN4C(=O)Cc3ccccc3)c12 [GSK683281],11%
17,Cc1ccc(C(=O)Nc2ccc(Nc3ccnc4cc(-c5nccs5)ccc34)cc2O)cc1.Cl [GW494702],42%
18,COc1cc(Nc2nccc(N3CCC(NC(=O)c4cc5ccccc5s4)C3)n2)cc(OC)c1OC (stereo not shown) [GSK1379760],28%
19,O=C(Nc1cccc(-c2nn3ccccc3c2-c2ccnc(Nc3cccc(F)c3)n2)c1)c1c(F)ccc(F)c1Cl [GSK357952],11%

row,SMILES,%Inh
1,CN(C)Cc1ccc(-c2ccc3c(Nc4ccc(Oc5ccccn5)cc4)ccnc3c2)o1 [GW567148],30%
2,CNC(=O)c1ccccc1Nc1nc(Nc2ccc(N3CCOCC3)cc2)ncc1Cl.Cl [GSK1576028],99.9%
3,Cl.Cl.NCC(NC(=O)c1cc(-c2ccccc2)c(-c2ccnc3[nH]ccc23)s1)c1ccccc1 (stereo not shown) [GSK1321561],20%
4,COc1ccc(Nc2nccc(N3CCC(NC(=O)Nc4cccc(OC)c4)C3)n2)cc1 (stereo not shown) [GSK1379742],24%
5,COC(=O)Nc1nc2cc(Oc3ccc(NC(=O)Nc4cc(C(F)(F)F)ccc4F)cn3)ccc2[nH]1.Cl.Cl [GW681170],14%
6,O=C(Nc1n[nH]c2cc(-c3ccoc3)ccc12)C1CC1 [SB-738481],51%
7,CSc1cccc2c(-c3ccncn3)c(-c3ccc(F)cc3)nn12 [GW514786],0%
8,c1ccc(Oc2ccc(Nc3ccnc4cc(-c5ccc(CNCCN6CCOCC6)o5)ccc34)cc2)nc1 [GW567145],0%
9,Nc1ncnc2c1nc(-c1ccccc1)n2-c1ccccc1 [SKF-97293],68%
10,Cl.c1ccc(-c2ccc3c(Nc4ccc5[nH]ccc5c4)ccnc3c2)nc1 [GW440138],29%
11,Cl.NC(=O)c1cccc(Nc2nccc(Nc3ccc(Oc4c(Cl)cccc4Cl)c(Cl)c3)n2)c1 [GW659009],21%
12,Cc1occc1-c1ncc(OC[C@@H](N)Cc2c[nH]c3ccccc23)cc1-c1ccc2[nH]nc(C)c2c1.O=C(O)C(F)(F)F [GSK682037],7%
13,Cc1ccc(C(=O)N2CC[C@@H](O)C2)cc1-n1c(C)cc(OCc2ccc(F)cc2F)c(Br)c1=O,0%
14,Oc1cc(Nc2ccnc3cc(I)ccc23)ccc1F [GW552771],32%
15,c1ccc(-c2n[nH]cc2Nc2ccnc3ccccc23)nc1 [GW694077],92%
16,CC(C)c1nc(-c2cccc(NS(=O)(=O)c3c(F)cccc3F)c2F)c(-c2ccnc(Nc3ccc(N4CCOCC4)nc3)n2)s1 [GSK2008607],94.9%
17,Cn1cc(-c2[nH]c3cc(NC(=O)[C@H](N)C4CCCCC4)cc4c3c2C=NNC4=O)cn1,95.1%
18,C[C@@H](Oc1cc(-n2cnc3cc(-c4ccnc(NCCS(C)(=O)=O)c4)ccc32)sc1C(N)=O)c1ccccc1Cl [GSK907232],12%
